# Assay outcomes deposited in PubChem BioAssay by The Scripps Research Institute Molecular Screening Center.
# GPR151 ag = activators of human GPR151 | PathHunter beta-arrestin GPR151 cells, luminescence | Q8TDV0 | hit rate 1% among 650,000 | AID 1508602 | activation, % at 11.2 µM; in the data active = activation above about 4.9%;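 also: 0% = median of compound wells and 100% = cells with positive control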
# Target sequence (Q8TDV0 whole entry, looked up): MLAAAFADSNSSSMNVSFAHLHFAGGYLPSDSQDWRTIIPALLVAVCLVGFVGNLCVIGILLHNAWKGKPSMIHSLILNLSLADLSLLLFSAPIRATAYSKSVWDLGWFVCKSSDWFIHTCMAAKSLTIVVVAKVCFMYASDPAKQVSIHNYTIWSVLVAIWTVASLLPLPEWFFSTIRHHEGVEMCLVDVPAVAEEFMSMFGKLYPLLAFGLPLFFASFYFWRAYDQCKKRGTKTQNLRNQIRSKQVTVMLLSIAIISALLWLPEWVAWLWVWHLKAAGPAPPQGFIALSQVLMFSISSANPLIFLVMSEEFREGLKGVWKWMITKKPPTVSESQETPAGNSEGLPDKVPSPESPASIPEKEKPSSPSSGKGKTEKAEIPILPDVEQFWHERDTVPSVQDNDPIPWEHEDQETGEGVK
# FBW7 activator = activators of human E3 ligase FBW7; hit rate 0.13% among 650,000; normalized activity (activation), % at 26.1 µM; AlphaScreen FBW7–phospho-cyclin E peptide binding, activator screen; in the data active = normalized activity above about 1.9%;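 also: purified mutant Fbw7 with reduced substrate affinity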
# TEAD-YAP inh = TEAD-YAP interaction inhibition; HEK-TIYL cells, TEAD-Gal4/YAP UAS-luciferase luminescence; inhibition, % at 9.12 µM; hit rate 1.4% among 640,000; AID 1259422; in the data active = inhibition above about 32%;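 also: 0% = median of test compound wells and 100% = reference inhibitor wells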
# MITF inh = inhibitors of human MITF | AlphaScreen MITF homodimerization, bead proximity signal | inhibition, % at 2.6 µM | hit rate 0.91% among 650,000 | AID 1259374; in the data active = inhibition above about 50%;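 also: 0% = vehicle wells with protein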
# Starred values were filed as active, the others as inactive; . = not tested or not shown. An excerpt weighted towards active compounds, which were near 3.5% of everything screened.
SMILES,GPR151 ag,FBW7 activator,TEAD-YAP inh,MITF inh
O=C1NC(=Nc2ccc(O)cc2)S/C1=C/c1ccccc1,-0.9,0.2,2.4,17.9
O=C(N/N=C/c1ccc(O)cc1)c1cc(-c2ccc(Br)cc2)n[nH]1,0.3,0.0,19.4,8.4
COC(=O)C1=CN(C2CCCC2)C=C(C(=O)OC)C1c1ccc(F)cc1,-1.2,3.1*,6.7,12.7
COCC(C)NC(=O)c1ccccc1Oc1ccccc1 (centres undefined),-1.4,0.1,-4.1,-8.7
O=C(Nc1ccc(O)cc1)c1scc2c1CCCC2,-1.9,0.2,68.3*,-0.1
CSc1nc2ncc(C(=O)c3cc(Cl)ccc3O)cc2c(=O)[nH]1,-0.6,0.0,6.3,6.4
Nc1c(C(=O)Nc2nccs2)sc2nc3c(cc12)CCCC3,-0.8,0.0,76.6*,-18.6
COc1ccc(N2CCN(Cc3cccs3)CC2)cc1,1.1,-0.5,-0.2,55.4*
CCOC(=O)C1=C(C)NC(SC)=C(C#N)C1CC(C)C (centres undefined),-0.2,0.1,38.1*,2.1
C/C=C/C(=O)NNC(=O)c1ccccc1,0.3,0.8,6.0,15.7
CCCCOC(=O)c1ccc(-n2c(C)cc(C=O)c2C)cc1,-1.2,0.1,-6.5,11.0
Cc1ccc(S(=O)(=O)N2CCC(O)(c3cccnc3)CC2)cc1,-1.0,-0.3,-0.8,32.5
COc1ccc(C(=O)Nn2c(SCc3cccc(F)c3)nc3ccccc3c2=O)cc1,0.0,0.0,77.0*,-6.4
COc1cccc(C(=O)Nc2sc3c(c2C#N)CCCC3)c1,-0.7,0.0,12.2,21.1
O=C1/C(=C/c2ccc3c(c2)OCO3)COc2ccccc21,2.3,0.0,-13.2,13.7
CCCCNS(=O)(=O)CCNC(=O)c1ccc(OC)cc1,0.9,0.2,3.0,-13.1
COc1ccc(CCn2c(SCC(=O)N3CCN(c4ccccc4OC)CC3)nc3ccsc3c2=O)cc1OC,-1.5,-0.1,50.6*,6.9
COc1cc(C2CC(=O)NC3=C2C(=O)CC(c2ccc(OC)c(OC)c2)C3)ccc1O (centres undefined),-0.6,0.7,9.9,16.8
COc1ccc(N2C(N)=C(C#N)C(c3ccsc3)C3=C2CCCC3=O)cc1 (centres undefined),0.8,0.4,45.2*,10.1
O=C1CSC(=O)N1Cc1c(Cl)cccc1Cl,0.1,2.2*,13.7,19.0
O=C(N1CCCCCC1)N1c2ccccc2C=Cc2ccccc21,0.1,-0.1,35.9*,5.5
CCCCc1ccc(NC(=O)c2ccc(Br)cc2)cc1,1.2,-0.1,-1.4,1.1
CC(=O)c1cccc(-c2cccc(C(N)=O)c2)c1,4.8,0.1,-5.6,-0.1
CCOC(=O)c1c(NC(=O)CSc2nnc(CNC(=O)COc3ccccc3)n2-c2cc(C)ccc2C)sc2c1CCCC2,-1.5,0.0,-4.0,3.5
CCOC(=O)c1sc2nc3c(c(-c4ccco4)c2c1N)CCCC3,-0.5,0.7,7.8,0.7
SMILES,GPR151 ag,FBW7 activator,TEAD-YAP inh,MITF inh
COc1cccc(/C=N/NC(=O)c2ccc(NC(=O)c3ccc(F)cc3)cc2)c1O,0.0,-0.1,97.0*,4.5
COc1ccc(OC)c(NC(=O)CCCCC(=O)Nc2cc(OC)ccc2OC)c1,2.9,-0.6,-4.5,8.5
O=C(Nc1ccc(N2CCOCC2)cc1)c1cnccn1,-3.9,-0.2,48.7*,-8.2
COc1cccc(-c2nc3nc(C)c(CCC(=O)O)c(C)n3n2)c1,-0.2,-0.1,48.5*,0.6
O=C(COc1ccc(Cl)cc1Cl)Nc1cccc(C(=O)O)c1,-6.9,-0.1,97.2*,-13.6
Cc1nc(C)c(-c2ccc(SCC(=O)Nc3ccc([N+](=O)[O-])cc3)nn2)s1,0.6,0.5,47.4*,2.5
COc1cc(Nc2nc(NC3CC3)c3ncn(-c4ccsc4)c3n2)cc(OC)c1OC,2.4,-0.3,34.1*,2.2
Cc1ccccc1Oc1nc2c(C)cccn2c(=O)c1/C=C(\C#N)C(=O)NCC1CCCO1 (centres undefined),-1.4,0.0,33.5*,1.9
COc1ccc(C(Nc2cccc(C)n2)c2ccc3ccc(C)nc3c2O)cc1C (centres undefined),-1.8,0.2,41.9*,3.6
C[C@H](CCC(=O)O)[C@H]1CC[C@H]2[C@@H]3[C@@H](O)C[C@@H]4C[C@H](O)CCC4(C)[C@H]3CCC12C (some centres undefined),4.1,0.2,.,-12.2
Cc1ccc(-n2nnnc2Sc2ccc([N+](=O)[O-])cc2C#N)cc1,-0.6,-0.2,45.5*,4.6
Cc1oc(-c2cccs2)nc1CSc1nc2ncccc2[nH]1,-1.1,0.0,6.0,1.2
O=C(Nc1cccc(Br)c1)c1cc(S(=O)(=O)N2CCCC2)ccc1Cl,-1.0,0.5,35.2*,10.4
O=C1CCCN1CCCNc1nc(Nc2cnccn2)nc2c1ncn2-c1ccccc1,-0.8,0.0,46.5*,-1.9
COC(=O)C1CCN(CC(O)COc2ccc(CN(C)Cc3cccnc3)cc2)CC1 (centres undefined),0.9,0.1,2.1,6.7
CCNCCC1CCC(=O)N1CCc1ccccc1Cl (centres undefined),2.3,-0.1,-0.1,-1.0
CN1C(=O)c2ccc(NC(=O)COc3ccc(Cl)cc3)cc2C1=O,-0.4,-0.1,-1.8,-8.3
O=C(CSc1nncs1)Nc1ccc(OCc2ccccc2)cc1,3.6,11.6*,-21.9,-14.9
COc1cccc(C(=O)/C=C\Nc2ccc(C)cc2)c1,-6.7,0.0,59.5*,-1.3
CCOC(=O)C1(CC2CCCCO2)CCN(C(=O)Nc2ccccc2C(=O)OC)CC1 (centres undefined),-1.2,0.0,5.8,3.4
CCC1(O)CC2CN(CCc3c([nH]c4ccccc34)[C@@](C(=O)OC)(c3cc4c(cc3OC)N(C)C3[C@]45CCN4CC=C[C@@](CC)([C@@H](OC(C)=O)[C@]3(O)C(=O)OC)[C@H]45)C2)C1 (some centres undefined),-0.5,-0.1,69.5*,10.1
Cc1ccc(-c2cc(C(F)(F)F)n3nc(C(=O)N4CCN(c5ccccc5Cl)CC4)cc3n2)cc1,0.9,0.0,-0.2,-2.7
COc1ccc(C(=O)Nc2nnc(SCc3cccc(F)c3)s2)c(OC)c1,-1.7,-0.1,-39.9,6.3
O=C(/C=C/c1ccc(F)cc1)Nc1cc([N+](=O)[O-])ccc1F,-0.2,0.2,53.4*,2.6
COc1ccc(S(=O)(=O)N2N=C(c3c(-c4ccccc4)c4cc(Br)ccc4[nH]c3=O)CC2c2ccccc2)cc1 (centres undefined),-1.3,-0.1,-3.3,-8.7
CCC(C)Nc1c(-c2ccc(C)c(C)c2)c(=O)c1=O (centres undefined),0.4,-0.2,52.2*,-2.5
CCOC(=O)C1=C(C)NC2=C(C(=O)CC(c3cccs3)C2)C1c1ccc(F)cc1 (centres undefined),1.9,0.4,69.6*,-2.7
Cc1ccc(-c2cc(-c3ccco3)c(C#N)c(SCC(=O)Nc3cc(C)ccc3C)n2)cc1,-0.8,0.0,1.5,-6.5
COc1ccc(NC(=O)c2ccc3c(=O)n(-c4ccc(OC)c(OC)c4)c(=S)[nH]c3c2)cc1,-1.0,-0.1,-11.2,-7.4
COc1ccccc1Oc1ccc(S(=O)(=O)Nc2ccc3c(c2)OCCO3)cc1,1.6,0.0,44.3*,12.8
